Screens as filed in PubChem.
Lassa entry inh: inhibitors of Lassa virus binding or cell entry; Lassa virus pseudotype entry inhibition, cell reporter; Potency, µM (series often up to 37.9 µM), for the others: at the highest dose activity change, negative = inhibition, hits mostly inhibitors; 1.2% of 300,000 active; AID 540256; calls by dose curve; tested in HEK293 cells; note: potency is the fitted concentration of half-maximal effect; % is set by controls: 0 for no effect and ±100 for the full control effect; nearly all actives have a fitted effect of over 50% in size
HCV inhibitor: HCV inhibition | AID 651820 | 3.4% of 340,000 active | Huh7.5.1 HCVcc-Cre infection, luciferase reporter, 44 h | Potency, µM (doses to about 41.8 µM), without a hit: at the top dose activity change, negative = inhibition, usual class: inhibitors; active = well fitted inhibition curve with a large enough effect; inconclusive = small, poorly fitted or top-dose-only effect, or another doubt; inactive = no such curve, though single readings can be large or run the other way; note: potency is the fitted concentration of half-maximal effect; % is set by controls: 0 for no effect and ±100 for the full control effect
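Infectious HCV cell culture screen: compound-treated cells (1,000/well, pre-plated 4 h) are infected with HCVcc-Cre at roughly 0.5 moi and grown 44 h. Infection is quantified by luciferase signal after 15 min substrate incubation at room temperature.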
FMDV inh: blocks foot and mouth disease virus; Potency, µM (series often up to 57.9 µM), for the others: at the highest dose activity change, negative = inhibition, hits mostly inhibitors; 1.2% of 410,000 active; AID 1159524; FMDV antiviral cell-based qHTS; calls by dose curve; tested in HEK293T cells; note: read-out not given here; potency is the fitted concentration of half-maximal effect; % is set by controls: 0 for no effect and ±100 for the full control effect; nearly all actives have a fitted effect of over 45% in size
SARS PLP yeast: inhibitors of SARS-CoV papain-like protease in yeast; S. cerevisiae expressing SARS-CoV PLpro, growth rescue; Potency, µM (top dose mostly 32.9 µM), for inactives: top-dose activity, positive = growth rescue, usual class: activators; 0.19% of 330,000 active; AID 485353; calls by dose curve; note: potency is the fitted concentration of half-maximal effect; 0% is about no effect; nearly all actives have a fitted effect of over 55% in size
MARV entry inh: inhibitors of Marburg virus binding or cell entry; Marburg virus pseudotyped entry inhibition, cell reporter; Potency, µM (top dose mostly 37.8 µM), for the others: at the top dose activity change, negative = inhibition, usual class: inhibitors; 1.8% of 300,000 active; AID 540276; calls by dose curve; tested in HEK293 cells; note: potency is the fitted concentration of half-maximal effect; % is set by controls: 0 for no effect and ±100 for the full control effect
HCMV inh: human cytomegalovirus inhibition; HFF cells, HCMV-luciferase reporter, 72 h; stronger effect = lower value; activity change, negative = inhibition, % at 57.5 µM; 4.5% of 410,000 active; in the data active = activity change below about -60%; inconclusive = no clear call, values can overlap the other calls; inactive = above about -39%; note: % is set by controls: 0 for no effect and ±100 for the full control effect
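After 16 h attachment at 37C, HFF cells received test compound and HCMV-luciferase (1 PFU/cell); reporter luminescence read 72 h later, data normalized against buffer-only and known inhibitor Salinomycin.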
The depositor's hits bear a star; u = inconclusive; x = no result given; ! = not confirmed by another sample; [ ] = remark or other dose. Compounds with a hit are over-represented: about 8% of the library has one in this group of screens.

SMILES | Lassa entry inh | HCV inhibitor | FMDV inh | SARS PLP yeast | MARV entry inh | HCMV inh
CN(Cc1ccccc1)C(=O)COC(=O)C1CCN(S(=O)(=O)c2ccc(Cl)c(C(F)(F)F)c2)CC1 | 6% | -2%[8.37 µM] | -21% | -4% | -18%[46.1 µM] | -66*
Oc1ccc(/C=N/Nc2nc(-c3ccc(Cl)cc3)cc(C(F)(F)F)n2)cc1 | u | 13µM* | 25µM* | -7% | 11µM* | -77*
O=C(Nc1ccc2oc(-c3cccnc3)nc2c1)c1ccc(-c2cccc(OC(F)(F)F)c2)o1 | 15%[46.1 µM] | x | u | x | x | -82*
CN(C)S(=O)(=O)N1CCN(C(=O)N2CCCCC2)CC1 | 12% | -2% | x | 6% | -2% | 39
Cn1c(O)c(C(=Nc2ccccc2)SCc2ccccc2Cl)c(=O)n(C)c1=O | -17% | -18% | u | 1% | u | -65*
Fc1cccc(-c2oncc2-c2nnnn2-c2ccc(Cl)cc2)c1 | -15% | 6% | -14% | u | -2% | -67*
COc1ccc(S(=O)(=O)CC(=O)c2cc(C)c(O)c(C)c2)cc1 | x | -6% | -5% | 2% | x | -39
CCOC(=O)c1c(C)n(C)c2ccc(O)cc12 | x | x | x | x | x | -2
CCCCNC(=O)Nc1ccc([C@@](O)(C(=O)OCC)C(F)(F)F)cc1 | x | x | x | x | -1% | x
Cc1ccc(-c2nn(-c3ccccc3)cc2C2CC(c3ccccc3)=NN2C(=O)CCC(=O)O)cc1 (stereo not given) | u | 18% | -9% | 0% | 6%[46.1 µM] | -38
COc1ccc(Br)cc1Cn1nnc(C(=O)Nc2cccc(SC)c2)c1N | u | x | -39% | x | 0%[46.1 µM] | -24
CCOC(=O)C1(Cc2cccc(OC)c2)CCN(Cc2cccnc2)CC1 | -2% | -6% | -25% | -2% | -1%[46.1 µM] | 2
COc1ccc(/C=C(\C#N)c2nc3ccc(C)cc3[nH]2)cc1Oc1ccc(C(F)(F)F)cc1[N+](=O)[O-] | 19% | u | 0% | -6% | -28% | -68*
CCN(CC)c1ccc(/C=N/Nc2nc(C)cc(C)n2)cc1 | u | u | 9% | 9% | 10µM* | u
Cc1nn(-c2ccccc2)c(Cl)c1C(=O)NNC(=O)c1ccccc1O | x | 10µM* | 38% | -2% | x | 62
Cc1cccc(-n2ncc3c2CCCC3NC(=O)C2CCOCC2)c1C (stereo not given) | -9% | 22µM* | 0% | u | -29% | -38
O=C(Nc1ccc(Cl)cc1)Nc1nnc(SCc2ccc(Cl)cc2)s1 | x | 13% | u | -29% | x | -18
CC(C)[C@H](NC(=O)c1ccccc1Cl)C(=O)Nc1nc(-c2ccccn2)cs1 | u | u | u | -2% | u | -83*
O=C(Nc1nccs1)c1ccc(-c2ccc(F)c(Cl)c2)o1 | x | 22µM* | 12% | -1% | x | 18
CC(Nc1ccc(S(=O)(=O)N2CCN(C)CC2)cc1[N+](=O)[O-])c1ccccc1 (stereo not given) | u | u | -11% | u | u | -10
FC(F)(F)c1cccc(NC(=S)Nc2ccc(Cl)cc2Cl)c1 | u | 19% | u | -4% | -26% | 2
COc1ccc(NC(=O)N2CC[C@@]3(CCCN(C(=O)c4ccncc4)C3)C2)cc1 | x | x | -8% | x | x | x
C/C(=N\NC(=O)C1CC1c1ccccc1)c1ccc(C)s1 (stereo not given) | u | -10% | 18% | 4% | -7%[46.1 µM] | -1
C[C@H](CO)N1C[C@H](C)[C@@H](CN(C)C(=O)NC2CCCCC2)Oc2c(NC(=O)C3CC3)cccc2C1=O | x | 40% | 50% | -5% | x | -100*
COc1ccccc1CNC(=O)c1ccc2[nH]c(C)c(C)c2c1 | u | x | 3% | x | x | 62
SMILES | Lassa entry inh | HCV inhibitor | FMDV inh | SARS PLP yeast | MARV entry inh | HCMV inh
O=C(CSc1nnc2scc(-c3ccccc3)n12)Nc1nsc(-c2ccccc2)n1 | -30% | 11µM*! | 32µM* | -1% | 21µM*! | u
O=C(CSc1nc2ccc([N+](=O)[O-])cc2[nH]1)NC1CCCCC1 | 4% | -22% | u | -7% | u | -39
COc1cc(/C=C/c2cccc[n+]2C)ccc1OCC(=O)Nc1cccc(Cl)c1 | u | -5% | 10% | -2% | -19%[46.1 µM] | -70*
CC(C)(C)N1C(=O)[C@H]2[C@@H](c3ccc(Br)cc3)N3C(=O)N(c4ccc(Br)cc4)C(=O)[C@@]3(Cc3ccccc3)[C@H]2C1=O | x | 7.9µM* | -16% | -3% | x | x
Cc1oc(-c2cc(F)ccc2F)nc1CN1CCN(c2ncnc3ccccc23)CC1 | x | 0.56µM* | 16µM* | -3% | x | -63*
O=C(CCCN1C(=O)/C(=C/c2ccccc2Cl)SC1=S)NCCCN1CCOCC1 | u | -19% | u | 1% | u | u
COc1ccc(N=Cc2c(O)n(-c3cccc(C)n3)c(=O)c3ccccc23)cc1 | u | -20% | u | 7% | 2% | -39
CCS(=O)(=O)C(=C1Nc2ccccc2N1)S(=O)(=O)CC | 9% | -14% | -25% | 6% | 13%[46.1 µM] | -98*
N#CC1CN(Cc2ccccc2)CN(Cc2ccccc2)C1 | -20%[46.1 µM] | 7% | -26% | 0% | u | -63*
CCOC(=O)c1ccc(N2C(=O)c3n[nH]c(-c4cccs4)c3C2c2ccc(O)c(OC)c2)cc1 (stereo not given) | u | x | -28% | x | u | -74*
CCc1nn2c(=O)cc(COC(=O)c3ccc(NC(=O)COc4ccc(C)cc4)cc3)nc2s1 | u | x | 8% | x | x | 40
CCCc1nn(C)c(C(=O)Nc2cccc(Cl)c2)c1Cl | 1% | u | -19% | 1% | -3% | -64*
NCCCC[C@H]1CN=C(N)N1CC1CCCCC1 | x | 15% | -12% | x | x | u
CC1=C[C@@H](C)OC2(C1)C(=O)N(Cc1ccc(Br)cc1)c1cccc(Br)c12 (stereo not given in full) | u | x | x | x | 4%[14.2 µM] | x
CCCN1C(=O)S/C(=C/c2ccc(N3CCOCC3)o2)C1=O | 18%[46.1 µM] | u | 30% | -4% | -6%[46.1 µM] | -79*
CCOC(=O)c1c(-n2c(C)cc(/C=C3/C(=O)NC(=O)N(CC)C3=O)c2C)sc2c1CCCC2 | -23% | 5% | u | x | -5% | -6
CC(C)CON=C1C[C@@H](O)[C@@H](O)[C@@H]2[C@H]3C(=O)N(Cc4ccccc4)C(=O)[C@@H]3CC[C@@H]12 | x | x | x | x | 1%[14.2 µM] | x
O=C(Nc1cc(Cl)cc(Cl)c1)c1ccc(F)c(S(=O)(=O)NC2CCCC2)c1 | -27%[46.1 µM] | x | -9% | x | x | -6
CCOC(=O)/C(N=Nc1sc(C(=O)OC)c(C)c1C(=O)OCC)=C(\O)CCl | -1% | u | 0% | -8% | -72% | -12
CC(NCc1ccc(Cl)c(Cl)c1)C(O)c1ccccc1 (stereo not given) | 25% | 20% | x | -6% | u | -71*
CCOc1ccc(Nc2nc(NCC3CCCO3)c3ccccc3n2)cc1 (stereo not given) | u | u | 25µM* | -2% | u | -31
COc1ccc2nc(N3CCN(C(=O)c4ccco4)CC3)sc2c1 | -5%[46.1 µM] | x | 11% | x | x | 14
